# Measurements published in PubChem BioAssay (NCI).
# The panel holds about 83,000 compounds, 20% with a hit somewhere; the sample as a whole holds those more often.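 Note: values are percent growth. 100 is the growth of untreated cells, values between 100 and 0 indicate rising inhibition; between -100 and 0 indicates cell death.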 A number with no mark means an inactive call. The source made the active and inactive calls. The calls were made as follows: active = growth percent below 10; inactive = the rest.
# Assays:
# Assay in all cases: NCI-60 one-dose screen, 48 h (100 = growth as untreated, 0 = no growth, -100 = all killed)
# Settings in all cases: 10 µM unless noted
# DU-145 prostate = system: DU-145 prostate
# K-562 leukemia = system: K-562 leukemia
# MALME-3M melanoma = system: MALME-3M melanoma
# MDA-MB-231 breast = system: MDA-MB-231 breast
# RXF 393 renal = system: RXF 393 renal
# SF-268 CNS = system: SF-268 CNS
# SF-295 CNS = system: SF-295 CNS
# SF-539 CNS = system: SF-539 CNS
# UACC-257 melanoma = system: UACC-257 melanoma
# M14 melanoma = system: M14 melanoma
# HCT-15 colon = system: HCT-15 colon
# HT29 colon = system: HT29 colon
# SNB-75 CNS = system: SNB-75 CNS
# SNB-19 CNS = system: SNB-19 CNS
# U251 CNS = system: U251 CNS
# PC-3 prostate = system: PC-3 prostate
# SK-MEL-5 melanoma = system: SK-MEL-5 melanoma
# UACC-62 melanoma = system: UACC-62 melanoma
# LOX IMVI melanoma = system: LOX IMVI melanoma
# SK-MEL-28 melanoma = system: SK-MEL-28 melanoma
SMILES,growth (DU-145 prostate),growth (K-562 leukemia),growth (MALME-3M melanoma),growth (MDA-MB-231 breast),growth (RXF 393 renal),growth (SF-268 CNS),growth (SF-295 CNS),growth (SF-539 CNS),growth (UACC-257 melanoma),growth (M14 melanoma),growth (HCT-15 colon),growth (HT29 colon),growth (SNB-75 CNS),growth (SNB-19 CNS) [%],growth (U251 CNS),growth (PC-3 prostate),growth (SK-MEL-5 melanoma),growth (UACC-62 melanoma),growth (LOX IMVI melanoma),growth (SK-MEL-28 melanoma)
O=C(/C=C/c1cccc(Cl)c1Cl)Nc1ncc(Cc2ccccc2Cl)s1,53.3%,13.4%,62.1%,75%,37.8%,82.2%,21.4%,11.5%,78.1%,12.5%,21.1%,11.9%,36.4%,47.2,50.9%,56.5%,45.8%,42.7%,44.7%,58.6%
c1ccc2c(c1)CCCc1nnc3nc4ccccc4n3c1-2,39.9%,31.4%,53.5%,38.5%,46.7%,44.5%,30.7%,69.5%,37.6%,28.3%,40.2%,31.4%,45.4%,56.5,38.5%,37.1%,56.5%,57.7%,33.7%,83.7%
C=CCn1c(SCC(=O)Nc2ccc(/C(C)=N/O)cc2)nnc1-c1cc(-c2ccc(S(N)(=O)=O)cc2)nc2ccccc12,105%,38.8%,88.9%,74.1%,93.5%,67.1%,98.4%,64.2%,92.7%,93.5%,96.5%,105%,54.2%,70.3,67.2%,80.2%,65.6%,69.7%,27%,93.3%
O=C(O)c1cn(C2CC2)c2cc(N3CCN(C(=O)Nc4nc(-c5ccc(Br)cc5)cs4)CC3)c(F)cc2c1=O,17%,18%,29.3%,28.9%,25.2%,24.2%,19.5%,23.6%,3.57% (active),23.7%,14.3%,9.27% (active),24%,19.7,12.7%,19.2%,-41% (active),-1.55% (active),-9.03% (active),42.2%
C=C1C(=O)O[C@H]2[C@H]1CC/C(COC(=O)/C=C\C(=O)NCc1ccc(Cn3c(=O)sn(CCCl)c3=O)cc1)=C\CC[C@@]1(C)O[C@@H]21,57.6%,28.9%,43.6%,90%,56.3%,89%,103%,96.5%,81.8%,51.6%,44.8%,86.6%,99.5%,111,88.9%,94.6%,101%,85.7%,67.2%,87%
Fc1cc(Nc2ccc3c(OCCCN4CCOCC4)cccc3n2)ccc1Cl,48.1%,-34.8% (active),21.4%,-18.9% (active),1.26% (active),48.5%,-46.2% (active),15.7%,75.9%,-31.1% (active),-13.4% (active),-49.3% (active),37.3%,17.8,14.4%,30.6%,63.6%,-31.7% (active),-78.7% (active),-35.8% (active)
CC1=CCC(OC(=O)C(C)(C)CC(O)(C(C)O)C(O)C2(C)C=CC(Cc3ccc(C(C)C)cc3)(C(C)C)CC2)(C(C)C)CC1 (stereo not given),107%,9.06% (active),92.2%,95.9%,97.8%,98.5%,97.1%,93.3%,98.7%,96.1%,101%,103%,72.5%,98.2,96.7%,96.8%,99.6%,86.3%,-50.6% (active),100%
COC(=O)CC[C@@H]1O[C@@H](c2ccc(F)cc2)[C@@H](O)[C@H]1O,112%,109%,101%,117%,112%,103%,104%,102%,107%,92.9%,105%,108%,90.1%,108,109%,96.8%,95.7%,106%,99.8%,102%
S=c1[nH]c(=S)c2c(-c3ccccc3)c(-c3ccccc3)oc2[nH]1,109%,80.2%,107%,99%,91.2%,104%,97.5%,98.3%,80.1%,105%,99.1%,102%,95.2%,96.2,95.9%,103%,108%,93.9%,96.5%,105%
O=C(Nc1ccccc1[N+](=O)[O-])c1ccc(Cl)c(Cl)c1,102%,91.9%,93.5%,93.2%,88.1%,89.8%,93.3%,89.4%,90.8%,101%,91%,98.7%,69.6%,101,86.1%,80.3%,84.2%,87.2%,85.9%,105%
O=C(O)[C@@H](Cc1ccc2ccccc2c1)NC(=O)n1c2ccccc2c2ccccc21,19.4%,11.6%,22%,15.6%,14.6%,42.5%,11.6%,1.16% (active),57.7%,4.26% (active),21.1%,4.59% (active),20.1%,25.4,14.8%,26.7%,3.91% (active),18.3%,35.9%,63.3%
C/C(=N\O)c1ccc(NC(=O)CSc2nnc(-c3cc(-c4ccc(S(N)(=O)=O)cc4)nc4ccccc34)n2-c2ccccc2)cc1,80.3%,43%,80%,74.3%,83.9%,60.3%,92.2%,76.4%,87.3%,74.4%,81%,66.2%,24.3%,66.9,62.5%,63.6%,54%,62.4%,37.7%,84.4%
C=C1CC[C@@H]2[C@](C)(COC(C)=O)[C@H](OC(C)=O)CC[C@@]2(C)[C@@H]1CC(Nc1ccc(S(=O)(=O)NC(C)=O)cc1)C1=CCOC1=O (stereo not given in full),0.37% (active),4.81% (active),-43.6% (active),-38.7% (active),-75.8% (active),6.72% (active),58.4%,-76.7% (active),-10.6% (active),-35.1% (active),-49.5% (active),-69.9% (active),26.3%,23,-65.5% (active),0.695% (active),7.36% (active),-12.5% (active),-85.8% (active),-36.6% (active)
Cn1c2c(c3ccc(Cl)c(Cl)c31)C(C#N)C(C)(C)NC2=O (stereo not given),106%,74.5%,90.4%,81.1%,76.4%,99.6%,76.1%,86.2%,77.4%,90.3%,96.1%,88.5%,76.6%,91.8,91.1%,95.1%,5.3% (active),66.6%,84.4%,105%
O=P(O)(O)OCC1OC(n2cnc3c(NCc4ccco4)ncnc32)C(O)C1O (stereo not given),-58.5% (active),63.3%,87.4%,-21.5% (active),4.85% (active),29.3%,34.7%,16.1%,77.6%,34.5%,5.11% (active),16.7%,8.93% (active),31.9,38.3%,9.01% (active),40.2%,45.4%,-30.9% (active),87%
